Data on 108 sequences can be found in PubChem BioAssay AID1347426 (Functional Genomics Laboratory (NCATS/FGL), 2020).

Among all 31,000 sequences or so, about 1,400 (4.5%) were called active. Many of the other results were omitted from the sample, so actives are more common in it than they were. A number with no mark means an inactive call.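 Rule for the calls: active = median seed-adjusted z-score above 1 or below -1; inactive = the rest.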

This test can be described thus: Novel Modifiers of Survival Motor Neuron (SMN) Protein: Gene Identification via Genome-wide siRNA Screen.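 Note: luminescence tracks full-length SMN protein made from the SMN2 reporter.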 The settings on record: HEK293T SMN2-luciferase reporter, siRNA knockdown, 72 h; actives lie on both sides. Put shortly: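 Genome-wide siRNA screen (10418 genes, 3 siRNAs each, 1 pmol per well) by reverse transfection in HEK293T cells stably carrying an SMN2-luciferase reporter; luminescence after 72 hours, normalized to negative-control siRNA, log10-transformed, MAD-scored.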
For the sequence GGCUCUUAAUAUUCGAAUATT against GPR22, the median seed-adjusted z-score is 0.705.

Turning to GUUGAGGUCUGGUAACAGATT against TMED1, the median seed-adjusted z-score was 0.

Take ACAGUCUUGUGAUCAGAAATT against UHRF1: the median seed-adjusted z-score is 0.231. Consider GAACUGUCCGAAUCUAAUUTT against CNTNAP1, for which the median seed-adjusted z-score is 0.176. Consider GGACACCACAGUACCUAAATT against IL22RA1, for which the median seed-adjusted z-score was -1.14 (active). For the sequence GCACAGGACAGACAGGCUATT against SRC, the median seed-adjusted z-score was -0.0246.

As for AAAGCACAGUGUUAAAUGATT against TAC1, the median seed-adjusted z-score is 0.0499.

For the sequence GCUCAUCCCUGUGCAUGGUTT against LY6G5B, the median seed-adjusted z-score was -1.29 (active). With GACCUGAUGUGGACCCAGATT against MIOX, the median seed-adjusted z-score was 0.14. Consider CGAGGAGCUGAAUUCCCAATT against SLC9A3R1, for which the median seed-adjusted z-score is -0.418.

As to CAACAACACCUGUUGCUUUTT against RGS17, the median seed-adjusted z-score was -0.627. On to GGAACAUUCCUGUGCAACATT against MTMR3, for which the median seed-adjusted z-score is 0.281.

For CACUCACACCAACCUGUGATT against GNG13, the median seed-adjusted z-score was -0.516. As for GCUAUUUCCAGCGAAUAUATT against CNOT1, the median seed-adjusted z-score is 1.2 (active).

On to CGAUGAACAUGUUAGACAUTT against AZIN1, for which the median seed-adjusted z-score is -1.14 (active). GAGAUAACAUCAGUAGAAATT against FGF10: the median seed-adjusted z-score was 0. On to CCACAUGCUUCAAACAUCATT against TOR1A, for which the median seed-adjusted z-score was -0.231. The figure for CCAACUCGGCAAAACCGUUTT against NDUFS3 is -0.54; for CCGGGACAGUGACAUCAUATT against ENDOD1 it is -0.138. Consider GCAGUUGUCCAGUUACGAATT against RAD50, for which the median seed-adjusted z-score is 0.266. Consider GGACCUAUUCGUCAAAUCATT against SF3B14, for which the median seed-adjusted z-score is -1.26 (active). For CGGUCUCACCUGCACCAAATT against SSPO, the median seed-adjusted z-score was 0.397. The figure for GGACGUGGACCAUUACUGUTT against LITAF is 0.0771; for GGAAAUUAGCUGCAGCUGATT against PPP1R2 it is 0.208. Turning to GAAGAUGUAUGGAAUUCUUTT against DARC, the median seed-adjusted z-score was 0.0814. The figure for GCUCAAGAGCUUGCACAGATT against SLC25A42 is -1.02 (active). GCUCCAAUGUCUACAGAAATT against MRGPRE: the median seed-adjusted z-score is -0.65. Regarding UGAUGAAUGUUAUCGAGAATT against RFC2, the median seed-adjusted z-score is 0.00126. On to CAUCCCAGAUCAAACUGUATT against TFAP2A, for which the median seed-adjusted z-score was -0.384. The figure for GGAGUUUGAGGUAUACCUATT against IL6 is -0.436; for GCAUAGACACCAUCAUCAATT against GCLC it is -0.21. For the sequence CGAGCUGACUUCAACAGGATT against STC1, the median seed-adjusted z-score is -1.36 (active). The figure for AGGUGUUCAUCGGCGUAAATT against GRHL3 is -0.0434. As for GGAAUGCACCCAGAUCAAATT against TFAP2D, the median seed-adjusted z-score is 0. In the case of AGGUAGAAGAAAUGCAAUATT against PKIA, the median seed-adjusted z-score is 0.533.

In the case of GGGAAGCUAUGCGAAAUUATT against RBPJ, the median seed-adjusted z-score is -0.452. CAGUUGCAACUCUUCGUGATT against ALB: the median seed-adjusted z-score is -0.153.

For the sequence CAUUCGUCGUAACUUUACATT against MIPEP, the median seed-adjusted z-score was -0.169. Take GCCUAUCAGGAUCCCAGCATT against RIN1: the median seed-adjusted z-score was -0.0694. The figure for AAUCAGAUCAAAAACAUAATT against TNFRSF10C is 0; for UCCUCUAAAAAUUACAGUATT against TUBB2A it is 1.03 (active).

For the sequence GCAGGAGUUUGUUUAAUGATT against UGT1A10, the median seed-adjusted z-score is 0.286. CCCAAUGCCUGUUUAUUCATT against POLR2J3: the median seed-adjusted z-score is -5.42 (active). The figure for GUCCUGAAGUCACUCCGAUTT against FUT10 is -0.629. In the case of GCUGAUUUUUGCUAAUAAATT against ARL5A, the median seed-adjusted z-score was 0.

In the case of CCAUAACAUUCACAAGUGUTT against TRPS1, the median seed-adjusted z-score was -0.125. For CGCUCACAGUCAUACACGUTT against SLC39A7, the median seed-adjusted z-score was 0.0554. The same measure for CGCAGAAGAUGUACCAGUUTT against CDH22: -0.57. On to GUCACGCUAUGAGACCUCATT against E2F1, for which the median seed-adjusted z-score was -0.211. For the sequence GGUUAAUAUUGCGAAAGUATT against TXNDC1, the median seed-adjusted z-score is 0.458. On to CCUUCACUAUUGCCCGCAATT against ABCD1, for which the median seed-adjusted z-score is 0. For CAGACUAAACUAUAGCGAUTT against SENP6, the median seed-adjusted z-score is -1.03 (active). As for GGUCGAAGUGUACCCAGUATT against USP11, the median seed-adjusted z-score is -0.0327.

Regarding GAAUAAUGCUUAUGCUAGATT against CLIC6, the median seed-adjusted z-score was -0.00828.

As for CGGUGGUGAAUGAAAGUCATT against FKBP14, the median seed-adjusted z-score was -0.455. In the case of GCUGAUGACUGUCGUUAUATT against TBX3, the median seed-adjusted z-score was 0.

Turning to CCUUACCUGGAGUACCCAATT against PMPCA, the median seed-adjusted z-score is -0.985.

With CAGAUUUGGUAAAAGAGUATT against VPS26A, the median seed-adjusted z-score was -1.55 (active). As for CCAGAUUGCUAGUAUCUCATT against TRAK1, the median seed-adjusted z-score was 0.298. Take GGAUCGAGGAAAUAACAAUTT against DDX42: the median seed-adjusted z-score was -2.13 (active). Turning to CAGGGUCUAUGGUACCGUUTT against UBE3C, the median seed-adjusted z-score is 0.0341. Regarding CCCUCACUAUCACGGUUAATT against ATP6V1B2, the median seed-adjusted z-score was 0.24. For GCCUGUGACUCAUACUGGATT against ELF5, the median seed-adjusted z-score is -0.45. Turning to CUGCCUUGAUGACACCAGATT against TRIM16, the median seed-adjusted z-score was 0.345. Consider GAAAAACGAUGUAAGCAAUTT against ADH1A, for which the median seed-adjusted z-score was 0.624.

Turning to GGACCAAGAGGAUUGAGUATT against CLSTN2, the median seed-adjusted z-score is 0.

With CGGCAACUUCAAUAACAGUTT against LPHN1, the median seed-adjusted z-score is -1.03 (active). Take CAGGAUCUGUUCAACCAAATT against VWA2: the median seed-adjusted z-score was 0.584. As to ACUUCAUGAUGGAUAUCCATT against KCNN4, the median seed-adjusted z-score was 0.00864.

For the sequence GGUAAAGUUUUACAGCAUUTT against MTCH2, the median seed-adjusted z-score was -0.168. Consider CACCGGAGGUUUAUCACAATT against AMDHD2, for which the median seed-adjusted z-score was -0.0707.

Take CUCUUUGACCGGUUGCUCATT against EGLN2: the median seed-adjusted z-score was -0.349. For the sequence GGCUAUUGAUUGUCCACAUTT against L2HGDH, the median seed-adjusted z-score is -0.346. The figure for GGAAGGAGCUGUCACGCAATT against MED26 is -1.86 (active); for GUGUUUAAGGGCUUUUGAATT against CBR3 it is 0.057; for GGAUUCAUGAGUCUAUAUATT against SLC25A27 it is 0.0916.

For the sequence UAAUGACCCUAUCUAUAAATT against UGT2B17, the median seed-adjusted z-score was -0.0203. For the sequence GGUGGUGAAUGAAGGUUCATT against HINT1, the median seed-adjusted z-score is 0.873.

For the sequence GGAAAAUCAAUAUAUCACUTT against ADH6, the median seed-adjusted z-score was -0.132. With AGUUCAUUCUGACAGAUGATT against VDR, the median seed-adjusted z-score was -0.031.

Consider GCAUUGGAACGAUUCUAAATT against CTPS2, for which the median seed-adjusted z-score is 1.08 (active).

Turning to ACAUCGCCCUUAUUGCUAUTT against FOXS1, the median seed-adjusted z-score is 0. As for GAUGCGCACUCAGUCCUUATT against MLLT4, the median seed-adjusted z-score was -0.0762.

On to GGAGGUUCAGAAGCACCUATT against PACSIN2, for which the median seed-adjusted z-score is 0.73. The same measure for CAACCUGCUCUACAGCAAATT against PRSS27: 1.03 (active); for GGAUAGGAGUCAUCAGCCUTT against SSTR3: 0; for GCAUGAGUAUCUAUGACGATT against ATP5C1: -0.0179.

With GCAGUAAUAUUUAUCUCUUTT against SUCNR1, the median seed-adjusted z-score is 0. For the sequence GGCGAAAAAUUGCUACCGATT against PSMC2, the median seed-adjusted z-score is -1.96 (active). For CCCACACUCUAGACUGAAATT against MEF2D, the median seed-adjusted z-score is 0.0021.

As to AGCUUUCUUGAGCACCUGATT against LRRC32, the median seed-adjusted z-score was 0.0464. The same measure for CCAUUAAUGAAUUAGUCUATT against TXN: -0.195. The figure for UCAUGUAUGUGGGAGCCAATT against SNCG is -0.169; for UGUUCAGCCUUGACUCAAATT against RHOU it is -1.44 (active). As for GAGCUGAAGUCCUUAGAUATT against EIF2B3, the median seed-adjusted z-score is -0.271. For the sequence UGAGUUGCCCUGAUUUGAATT against AIF1, the median seed-adjusted z-score is -0.0293. With CUACCUCUAUAUCACCAAATT against KDELR1, the median seed-adjusted z-score is -0.0168. With CUCUAGUCGCGUCAAGUUUTT against NISCH, the median seed-adjusted z-score is -0.0757. CAAUUCUUAUUGACUCAUATT against IFNA1: the median seed-adjusted z-score is -0.625. The figure for CAGCAUACAUGUUUAGUGATT against TRPC6 is -0.527; for CUAUGUCAGUGGUCCUGAATT against RETSAT it is -1.7 (active).

Consider GGACAAGACGCAAGAAGAATT against TEF, for which the median seed-adjusted z-score was 0. For the sequence GGAAUUUUUCGGGUGGUUATT against ELF5, the median seed-adjusted z-score is -0.45.

GGUUACAAGCGGUUUGGUATT against COLEC12: the median seed-adjusted z-score was -1.04 (active). The same measure for GCUGUGAAAUUGUUUCGAATT against IREB2: 0; for GCCUUCUCCCUAUUUGAUATT against CALM1: 0.355. The figure for GUGUAAAACUUGUCAGCGATT against WT1 is 0.236; for GAUGCUACUUUAGAAUUAATT against GNPDA2 it is -0.422.
